# Results from paper PMC4336329 (PLoS ONE, 2015).
# In all, about 310,000 compounds went through this assay and about 14,000 (4.5%) showed an effect of 50% or more. Effects have a minus sign here. This excerpt belongs to a sample that is enriched for strong results.
# Biological target: human ether-à-go-go-related gene (hERG) potassium channel (human, UniProt Q12809)
# Experiment: primary screen, population patch clamp on CHO cells stably expressing hERG; higher = less effect of the substance
# 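Note: peak tail current of the secondary pulse compared with the same well before compound.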
# human ether-à-go-go-related gene (hERG) potassium channel, sequence (Q12809 whole entry, looked up): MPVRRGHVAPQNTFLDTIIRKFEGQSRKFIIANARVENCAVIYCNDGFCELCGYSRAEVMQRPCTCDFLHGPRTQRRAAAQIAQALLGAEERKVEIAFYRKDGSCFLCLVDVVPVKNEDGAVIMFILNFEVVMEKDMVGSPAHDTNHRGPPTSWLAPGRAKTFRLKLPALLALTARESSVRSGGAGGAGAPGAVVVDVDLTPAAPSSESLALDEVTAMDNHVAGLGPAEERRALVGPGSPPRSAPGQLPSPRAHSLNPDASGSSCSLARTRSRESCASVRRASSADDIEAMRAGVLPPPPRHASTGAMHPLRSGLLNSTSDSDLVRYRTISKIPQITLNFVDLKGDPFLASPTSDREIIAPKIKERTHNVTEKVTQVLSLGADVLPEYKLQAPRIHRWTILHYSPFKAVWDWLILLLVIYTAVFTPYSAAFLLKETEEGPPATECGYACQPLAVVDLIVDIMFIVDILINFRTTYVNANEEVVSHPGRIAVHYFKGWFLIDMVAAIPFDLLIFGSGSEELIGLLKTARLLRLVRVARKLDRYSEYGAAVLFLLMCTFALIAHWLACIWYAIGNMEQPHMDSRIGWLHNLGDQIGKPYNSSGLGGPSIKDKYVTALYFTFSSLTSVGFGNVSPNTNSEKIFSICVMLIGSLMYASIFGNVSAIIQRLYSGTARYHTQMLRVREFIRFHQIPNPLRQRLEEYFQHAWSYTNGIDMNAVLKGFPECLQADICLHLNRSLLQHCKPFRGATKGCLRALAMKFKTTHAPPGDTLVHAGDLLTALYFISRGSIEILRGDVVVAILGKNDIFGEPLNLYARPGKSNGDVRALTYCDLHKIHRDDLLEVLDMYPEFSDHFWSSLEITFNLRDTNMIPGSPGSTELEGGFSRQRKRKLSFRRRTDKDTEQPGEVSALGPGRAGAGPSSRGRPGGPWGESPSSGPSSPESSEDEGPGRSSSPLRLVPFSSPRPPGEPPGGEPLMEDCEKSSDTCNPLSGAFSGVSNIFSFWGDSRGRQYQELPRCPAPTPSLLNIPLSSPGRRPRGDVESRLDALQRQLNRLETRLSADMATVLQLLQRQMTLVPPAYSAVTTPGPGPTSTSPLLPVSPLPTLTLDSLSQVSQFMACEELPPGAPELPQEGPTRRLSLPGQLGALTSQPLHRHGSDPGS
row,SMILES,"hERG current change (%, negative = inhibition) at 10uM [%]"
1,COC(=O)c1cc2ccsc2n1Cc1nc(-c2ccc(Cl)cc2)oc1C,7.33
2,CCc1nn(CCCC(=O)N2CCC(C)CC2)c(=O)c2cc3occc3n12,-2.71
3,CCOc1ccccc1CN1CCCC(C(=O)c2ccc(OC)c(OC)c2)C1 (stereo not drawn),-74.2
4,O=C(Nc1cccc(C(F)(F)F)c1)c1csc(-c2ccncc2)n1,-68.6
5,CCOc1ccccc1CN1CCNC(=O)C1CC(=O)NCc1nccn1CC (stereo not drawn),18.8
6,COc1ccccc1N1CCN(c2cc(C)nc3nc(C)nn23)CC1,-57.6
7,COc1ccc(C(=O)N/N=C/c2ccc(OC)c(COc3ccc(F)cc3)c2)cc1,-35.2
8,COC(=O)c1[nH]c2cc(OC)ccc2c1NC(=O)CCN1CCN(c2cccc(C)c2C)CC1,-16.4
9,CCOC(=O)N1CCC(NC(=O)CC2C(=O)NCCN2Cc2ccccc2F)CC1 (stereo not drawn),11.8
10,Cc1cccc(-c2nsc(SCC(=O)Nc3cc(C)on3)n2)c1,16.1
11,O=C(NCCCn1ccnc1)/C(=C\c1cccnc1)NC(=O)c1cccc(Br)c1,-0.509
12,COc1ccc(Cl)cc1NC(=O)CN(C)C(=O)CCNC(=O)c1ccccc1OC,-9.08
13,CCOC(=O)c1c(NCc2ccc3c(c2)OCO3)c2ccccc2[nH]c1=O,-10.8
14,O=C(CCCc1ccccc1)Nc1ccnn1C1CCN(Cc2ccccc2)CC1,-77.3
15,CCOC(=O)c1nn(-c2ccccc2)c(=O)cc1SC(C)C,-19.1
16,COc1ccc(N(CC(=O)NCc2ccccc2OC)S(=O)(=O)c2ccccc2[N+](=O)[O-])c(OC)c1,3.17
17,CCN1CCc2c(sc3c2c(NCc2ccco2)nc2nnnn23)C1,-73.6
18,N/C(Cc1ccc([N+](=O)[O-])cc1)=N\OC(=O)c1ccc2ccccc2c1,2.02
19,Cc1ccc(NC(=O)CN2CCN(CCN=CC3=C(O)CC(c4ccc(C)cc4)CC3=O)CC2)cc1 (stereo not drawn),-45.3
20,COc1ccccc1C1CC(c2ccc(NS(C)(=O)=O)cc2)=NN1C(=O)c1ccccc1 (stereo not drawn),-50.9
21,COc1ccc(/C=N/NC(=O)c2ccoc2C)cc1OC,-9.75
22,O=C(CN1CCOCC1)N1N=C(c2cccs2)CC1c1cccs1 (stereo not drawn),18.9
23,CCC(Cc1c(I)cc(I)c(N)c1I)C(=O)O (stereo not drawn),-0.155

row,SMILES,"hERG current change (%, negative = inhibition) at 10uM [%]"
1,O=C(Nc1ccccc1F)NC1CCN(Cc2nnnn2Cc2ccc(F)cc2)CC1,-69.2
2,S=c1[nH]nc(Cc2cccs2)n1-c1cccc2ccccc12,-10.4
3,Cc1cccc2cc(COC(=O)c3ccccc3)c(=O)[nH]c12,-0.867
4,O=C1CCCC/C1=C/NCc1ccc(F)cc1,6.07
5,O=C(NCCN1CCCCCC1)c1ccc(CS(=O)(=O)c2ccc(Br)cc2)o1,-57.4
6,CC(=O)c1ccc(N2CCN(C(=O)c3ccco3)C(C)C2)c(F)c1 (stereo not drawn),-49.9
7,CC(C)NC1=C(Cl)C(=O)c2ccccc2C1=O,4.34
8,COc1ccc(C(C(=O)NC(C)(C)C)N(C(=O)CNC(=O)c2cccs2)c2ccc(NC(C)=O)cc2)cc1OC (stereo not drawn),10.4
9,COc1cccc(NC(=O)CSc2ccc3nnc(-c4ccccn4)n3n2)c1,-47.3
10,Cc1sc(NC(=O)c2ccco2)c(CN2CCC(C)CC2)c1C,-16.2
11,COC(=O)c1cc(C(=O)OCC(=O)N(C)C2CCS(=O)(=O)C2)cc([N+](=O)[O-])c1 (stereo not drawn),7.96
12,Cc1ccc(NC(=O)c2cc(=O)n(Cc3ccccc3)c(=O)[nH]2)cc1C,35.8
13,O=C(NCCC1CCCCN1S(=O)(=O)c1ccccc1)C(=O)Nc1ccc(F)cc1F (stereo not drawn),2.67
14,CN(C)CC/C=C1\c2ccccc2Sc2cc(F)c(Cl)cc21.Cl,7.2
15,C/C(=N/NC(=O)c1cc(-c2ccccc2)nc2c(Cl)cccc12)c1cccnc1,26.1
16,CC1CCCC(C)N1CCNC(=O)CCc1nnc2n(Cc3ccccc3)c(=O)c3ccccc3n12 (stereo not drawn),-42.6
17,CC(CC(=O)Nc1ccc(S(=O)(=O)N2CCOCC2)cc1)c1ccccc1 (stereo not drawn),-4.25
18,O=C(COC(=O)CCNS(=O)(=O)c1cccs1)Nc1cc(C(F)(F)F)ccc1Cl,-26.1
19,CCOC(=O)N1CCN(Cc2nc3c(c(=O)[nH]c(=O)n3C)n2CCCc2ccccc2)CC1,-37.5
20,O=C(c1ccco1)N1CCN(c2nc3ccsc3c(=O)s2)CC1,-79
21,Cl.NC(=O)C1CCN(C(c2ccccc2F)c2nnnn2Cc2ccco2)CC1 (stereo not drawn),11.1
22,O=C(/C=C/Nc1ccc(S(=O)(=O)Nc2ncccn2)cc1)c1ccc2ccccc2c1,3.84
23,CCOC(=O)Cc1csc(NC(=O)CN2CCOCC2)n1,14.1

row,SMILES,"hERG current change (%, negative = inhibition) at 10uM [%]"
1,Cc1csc(NC(=O)c2cccs2)n1,-1.76
2,COc1ccc(CNC[C@@H](CCCCN(C)Cc2ccc(OC)cc2)N2C[C@H](c3ccccc3)N(CCc3ccc(Cl)c(Cl)c3)C(=O)C2=O)cc1,-80.3
3,COc1ccc(N2C(=O)CC(NCc3cccc(F)c3)C2=O)cc1 (stereo not drawn),-13.3
4,CC(C)CCN(CC(=O)NC1CCCC1)C(=O)C(=O)Nc1ccc2c(c1)OCCO2,11
5,Clc1nc(NCc2ccco2)nc(N2CCCCC2)n1,33.5
6,O=c1c2ccccc2n(Cc2ccc(Cl)cc2)c(=O)n1Cc1ccco1,4.77
7,COc1ccc(Nc2cc(C)nc3ccccc23)cc1.Cl,-36.5
8,CC(c1ccc(F)cc1)n1c(-c2ccc3ccccc3n2)n[nH]c1=S (stereo not drawn),18.1
9,CCOc1ccc2nc(N(CCCN(C)C)C(=O)c3ccc(C(=O)c4ccccc4)cc3)sc2c1.Cl,-35.5
10,CC(=O)c1cccc(NC(=O)C2CCCN(S(C)(=O)=O)C2)c1 (stereo not drawn),8.02
11,O=C(CSc1nnc(-c2ccccc2)n1-c1ccccc1)c1ccc[nH]1,16.4
12,Cn1c(-c2ccc(Br)cc2)cnc1NCc1cccnc1,-41.3
13,Cc1c(-c2ccccc2)oc2c(C(=O)N3CCN(c4ccc([N+](=O)[O-])cc4)CC3)cccc2c1=O,-75.4
14,Br.C=CCn1c(=N)n(CC(=O)c2ccc(Br)s2)c2ccccc21,-58.6
15,Cc1cccc(C(=O)NNC(=O)c2ccccc2-n2cccc2)c1,11.7
16,O=C(c1cc2nc(-c3ccccc3)cc(C(F)(F)F)n2n1)N1CCN2CCCC2C1 (stereo not drawn),-30.3
17,CCC(C)NC(=O)CSc1nc2c(sc(=S)n2Cc2ccco2)c(=O)n1-c1ccccc1 (stereo not drawn),-9.99
18,Cc1cccc(NC(=O)c2ccc(Cl)c(S(=O)(=O)N3CCCCCC3)c2)n1,-25.1
19,CCCCCCCC(=O)N1c2ccccc2NC(=O)C1CC(=O)Nc1ccc(C(=O)O)cc1 (stereo not drawn),13.6
20,CCOC(=O)c1oc2cc(O)c(CC)cc2c(=O)c1-c1cscn1,2.56
21,O=C(CSCc1ccc([N+](=O)[O-])cc1)NC1CCCCCC1,-50.8
22,COc1ccc(C2c3ccc(O)cc3Oc3ncn(Cc4ccco4)c(=N)c32)cc1 (stereo not drawn),-71.9
23,CCCNC(=O)c1ccc(CN2CCOCC2)cc1,8.4

row,SMILES,"hERG current change (%, negative = inhibition) at 10uM [%]"
1,CCOC(=O)C1CCCN(C(=O)CN(c2ccc(OC)cc2)S(=O)(=O)c2c(C)noc2C)C1 (stereo not drawn),-4.08
2,COc1ccc(-n2c(CNC(=O)c3cccs3)n[nH]c2=S)cc1,27.7
3,O=C(COc1ccc(-c2ccccc2)cc1)N/N=C/c1ccccc1Br,19.7
4,CCOC(=O)c1c(NC(=O)CN2C(=O)NC3(CCCCCC3)C2=O)sc(C)c1-c1ccc(C)cc1,4.24
5,COc1ccc(NC(=S)Nc2cccnc2)c(OC)c1,8.2
6,O=C1c2ccccc2-c2c1cccc2C(=O)N1CCCCC1,-22.3
7,CCOc1ccc(C(=O)Nc2c(C(=O)N3CCC(N4CCCCC4)CC3)oc3ccccc23)cc1,-83.2
8,O=C(CCc1nnc2n(Cc3ccc(Cl)cc3)c(=O)c3ccccc3n12)NCCN1CCCC1,-75.8
9,Cc1ccc(NCN2C(=O)C3CC=CCC3C2=O)cc1 (stereo not drawn),2.67
10,CC1CCN(CCc2nc3cc(NC(=O)NC4CCCCC4)ccc3n2C)CC1,-15.1
11,CC(=O)c1ccc(C(=O)NC2CC(C)(C)Cc3c2cnn3-c2ccccc2)cc1 (stereo not drawn),-21.8
12,O=C(COc1cc(Cl)c(Cl)cc1Cl)N1CCN(c2ccccn2)CC1,16
13,CCN(CCCNC(=O)COc1cc(=O)n(C)c2ccccc12)c1cccc(C)c1,-51
14,O=C(N/N=C/c1ccc(OC(=O)c2cccc(F)c2)cc1)c1cccnc1,-69.6
15,Cc1cc(C)nc(SCc2nnc(SCC(N)=O)n2Cc2ccco2)n1,-7.19
16,C1=C(c2ccccc2)CCN(c2nc3ccccc3n3cnnc23)C1,-8.21
17,O=C(Nc1cccc(Cl)c1Cl)c1ccccc1OCC(=O)N1CCOCC1,-13.5
18,COc1ccc(N(CC(=O)Nc2ccc(F)cc2F)S(=O)(=O)c2c(C)nn(C)c2C)cc1,-12.4
19,COc1ccccc1CN1CC(C(=O)N(C)CCOc2ccccc2)CCC1=O (stereo not drawn),-9.29
20,Cc1nn(-c2ccccc2)c2nc(-c3ccncc3)cc(C(=O)NCc3ccco3)c12,-66.6
21,CCn1c(P(C)(=O)[O-])nc2ccccc21.[Na+],8.91
